Measurements: PubChem BioAssay (EPA / NIEHS)
Results filed as inconclusive are left out. The source made the active and inactive calls. The calls were made as follows: active = hit-call score of the fitted dose curve at least 0.9, where 1 is the maximum; inconclusive = response in the unintended direction; inactive = score below 0.9.

How the values were obtained:
[1] = ACEA_ER_AUC_viability: ACEA Biosciences xCELLigence Real-Time Cell Analysis on Estrogen Receptor Agonism for Viability (AID 2283782);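 also: hit means loss of impedance signal meaning reduced cell growth or viability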
How it was run: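 Continuous-exposure impedance cell analysis uses T-47D cells in charcoal-stripped serum, eight 1:4 dilutions topping at 100 uM final, biological duplicate. Area under the growth curve at 80 h is fitted against DMSO baseline.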

[2] = STM_H9_NormalizedViability: Cytotoxicity Assessment at 120 hours in the Stemina devTOX quickPredict H9 human embryonic stem cell (hESC)-based Assay (AID 2283784)
How it was run: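 Viability endpoint: background-corrected CellTiter-Fluor RFU expressed relative to the 0.1% DMSO mean on each plate. Undifferentiated H9 cells were treated with daily re-dosing and media change, and loss of signal was fitted.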

AR (gene 367) [3] = molecular target: AR (gene 367) (UniProt P10275); assay: ACEA_AR_agonist_80hr: ACEA Biosciences xCELLigence Real-Time Cell Analysis on Androgen Receptor Agonism for Proliferation (AID 2283783);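 also: hits increase impedance growth signal above DMSO baseline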
AR (gene 367), sequence (P10275 whole entry, looked up): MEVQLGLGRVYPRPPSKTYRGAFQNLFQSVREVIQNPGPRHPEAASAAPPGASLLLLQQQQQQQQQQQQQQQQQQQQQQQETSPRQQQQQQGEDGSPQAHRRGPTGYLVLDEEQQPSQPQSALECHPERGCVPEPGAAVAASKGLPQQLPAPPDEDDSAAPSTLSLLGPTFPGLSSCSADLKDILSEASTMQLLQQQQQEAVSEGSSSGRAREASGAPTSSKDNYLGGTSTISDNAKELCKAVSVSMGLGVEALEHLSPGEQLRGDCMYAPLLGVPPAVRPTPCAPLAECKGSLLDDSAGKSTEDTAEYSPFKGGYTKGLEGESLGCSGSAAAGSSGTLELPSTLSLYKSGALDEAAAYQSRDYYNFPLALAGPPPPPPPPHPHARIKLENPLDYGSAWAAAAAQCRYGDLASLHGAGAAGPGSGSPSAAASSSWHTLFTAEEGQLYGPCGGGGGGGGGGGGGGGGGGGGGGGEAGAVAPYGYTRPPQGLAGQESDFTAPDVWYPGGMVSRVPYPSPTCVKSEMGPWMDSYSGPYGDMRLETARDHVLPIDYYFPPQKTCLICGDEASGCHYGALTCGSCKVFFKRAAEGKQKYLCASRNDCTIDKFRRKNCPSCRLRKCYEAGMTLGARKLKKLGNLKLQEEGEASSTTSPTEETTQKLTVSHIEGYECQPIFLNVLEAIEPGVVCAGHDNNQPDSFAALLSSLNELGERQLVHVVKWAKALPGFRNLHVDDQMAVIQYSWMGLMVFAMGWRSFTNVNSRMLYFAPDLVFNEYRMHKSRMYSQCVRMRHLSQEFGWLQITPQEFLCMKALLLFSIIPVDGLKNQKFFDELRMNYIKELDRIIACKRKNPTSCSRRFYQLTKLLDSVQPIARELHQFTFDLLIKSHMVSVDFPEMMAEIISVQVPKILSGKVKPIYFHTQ
How it was run: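 Real-time cell-growth kinetics were recorded by electrode impedance in 22Rv1 cells exposed to test chemicals up to 100 uM final; the 80 h timepoint served as the readout, fitted upward relative to DMSO controls, in biological duplicate.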

AR (gene 367) [4] = molecular target: AR (gene 367) (UniProt P10275); assay: ACEA_AR_antagonist_80hr: ACEA Biosciences xCELLigence Real-Time Cell Analysis on Androgen Receptor Antagonism for Proliferation (AID 2283787);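 also: 22Rv1 human prostate cancer cells with growth followed by electrical impedance; hits lower the impedance growth signal relative to DMSO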
How it was run: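 Using 22Rv1 cells held in assay medium, we dosed compounds (100 uM maximum final, 1:4 serial, eight points, 0.5% DMSO at top) and recorded cell-electrode impedance; the 80 hr timepoint was analyzed against DMSO.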

CS(=O)(=O)c1cc(C(F)(F)F)ccc1C(=O)c1cnoc1C1CC1
outcome [1]: inactive
outcome [2]: inactive

CCNP(=S)(OC)O/C(C)=C/C(=O)OC(C)C (stereo unspecified)
outcome [2]: inactive

Cc1cnc(C2=NC(C)(C(C)C)C(=O)N2)c(C(=O)O)c1 (stereo unspecified)
outcome (AR (gene 367) [3]): inactive
outcome (AR (gene 367) [4]): inactive

CC(C)N1C(=O)N(c2ccccc2)CSC1=NC(C)(C)C
AC50 [1]: 89.6 µM (active)
AC50 (AR (gene 367) [4]): 50 µM (active)

CCOc1nc(C(Cl)(Cl)Cl)ns1
outcome [2]: inactive

CC(C)(C)C(=O)C(Oc1ccc(Cl)cc1)n1cncn1 (stereo unspecified)
outcome [2]: inactive

Cn1c(-c2ccccc2)cc(-c2ccccc2)[n+]1C
AC50 [2]: 31.1 µM (active)

N#CN=C1SCCN1Cc1ccc(Cl)nc1
outcome [2]: inactive
